# Measurements from the supplement of paper PMC9135407.
# Structures can show the parent of a compound that is named as a salt.
# System: primary human hepatic stellate cells (donor 1)
# Test: ACTA2 mRNA fold change vs DMSO (normalised to PSMB2); higher = more ACTA2 expression
# Details: 48 h
# Protocol: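 Secondary qRT-PCR screen in primary human HSCs (donor 1), 384-well plates, with compounds dispensed in quadruplicate and incubated for 48 h. Cells-to-CT lysates were used for multiplexed TaqMan qPCR of ACTA2 or COL1A1 with PSMB2 as reference. Fold changes versus DMSO come from a linear model (Ct_gene ~ Ct_PSMB2 + plate + chemical). A hit is defined as COL1A1 and ACTA2 FC <0.5 (FDR <0.05) with PSMB2 between 0.2 and 2.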
row,SMILES,ACTA2 mRNA fold change
1,Fc1cc(F)c2c(c1)[C@H]1C=CC[C@H]1C(c1cccnc1)N2 (some centres not stated) [Golgicide A] (33.3333 µM),0.00835
2,COc1ccc2[nH]cc(C3=CCNCC3)c2c1 (33.3333 µM),3.02
3,O=C1C2CCN(CC2)C1(CO)CO (90 µM),0.152
4,CN1[C@@H]2CC[C@H]1C[C@@H](OC(c1ccc(F)cc1)c1ccc(F)cc1)C2 [3 α-Bis-(4-fluorophenyl) methoxytropane hydrochloride] (33.3333 µM),0.094
5,C[C@]12CC[C@H](O)C[C@H]1CC[C@@H]1[C@@H]2CC[C@]2(C)[C@@H](C3=CC(=O)OC3)CC[C@]12O [Digitoxigenin] (33.3333 µM),0.0171
6,C[C@@H]1O[C@@H](O[C@H]2C[C@@H](O)[C@]3(CO)[C@H]4[C@H](O)C[C@]5(C)[C@@H](C6=CC(=O)OC6)CC[C@]5(O)[C@@H]4CC[C@]3(O)C2)[C@H](O)[C@H](O)[C@H]1O [Ouabain] (33.3333 µM),0.0189
7,COc1ccc2c(c[n+](C)c3c4cc5c(cc4ccc23)OCO5)c1OC (6.66667 µM),0.0494
8,CCN(CC)CCO[C@H]1CC[C@@]2(C)C(=CC[C@@H]3[C@@H]2CC[C@]2(C)C(=O)CC[C@@H]32)C1 (33.3333 µM),0.123
9,CCCCCCCCCCCCCC(=O)O[C@@H]1[C@@H](C)[C@@]2(O)[C@@H](C=C(CO)C[C@]3(O)C(=O)C(C)=C[C@@H]23)[C@@H]2C(C)(C)[C@]12OC(C)=O [Phorbol 12-myristate 13-acetate] (27.0333 µM),0.624
10,CN[C@@H]1C[C@H]2O[C@@](C)([C@@H]1OC)n1c3ccccc3c3c4c(c5c6ccccc6n2c5c31)C(=O)NC4 [staurosporine] (35.6667 µM),0.667
11,O=c1[nH]c2ccccc2n1C1CCN(CCCC(c2ccc(F)cc2)c2ccc(F)cc2)CC1 [Pimozide] (33.3333 µM),0.0136
12,"CN(C(=O)Cc1ccc(Cl)c(Cl)c1)[C@H](CN1CCCC1)c1ccccc1 [ICI-199,441 hydrochloride] (33.3333 µM)",0.0655
13,CC1=C(O)C(=O)C=C2C1=CC=C1[C@@]2(C)CC[C@@]2(C)[C@@H]3C[C@](C)(C(=O)O)CC[C@]3(C)CC[C@]12C [Celastrol] (3.33333 µM),0.524
14,O=[N+]([O-])/C=C/c1ccc2c(c1)OCO2 (3.7 µM),0.905
15,O=C1/C(=C/c2ccccc2)C[C@@]2(O)[C@H]3Cc4ccc(O)c5c4[C@@]2(CCN3CC2CC2)[C@H]1O5 [BNTX maleate] (33.3333 µM),0.275
16,CC1=C(CC/C(C)=C/CCC2=CC[C@H](C3=CC(=O)O[C@H]3O)O[C@H]2O)C(C)(C)CCC1 [Manoalide] (40 µM),0.0669
17,CC1=NCCc2c1[nH]c1cc(O)ccc21 [Harmalol hydrochloride dihydrate] (24.4333 µM),0.546
18,CC(C(=O)OC1CC2CCC(C1)N2C)c1ccc(Br)cc1 (configuration not stated) [PG-9 maleate] (33.3333 µM),0.404
19,C[C@H](N)Cn1ccc2cc(F)c(Cl)cc21 [Ro 60-0175 fumarate] (33.3333 µM),0.532
20,CO[C@H]1CC[C@@H](O[C@H]2C[C@H]([C@]3(C)CC[C@]4(C[C@H](O)[C@@H](C)[C@@H]([C@@H](C)/C=C(\C)C(=O)[C@H](C)C[C@H](C)C(=O)O)O4)O3)O[C@]3(O[C@@H]([C@H]4O[C@@](O)(CO)[C@H](C)C[C@@H]4C)C[C@@H]3C)[C@@H]2C)O[C@@H]1C [Nanchangmycin] (11.1 µM),0.0291
21,CC[C@H]1CN2CCc3cc(OC)c(OC)cc3[C@@H]2C[C@@H]1C[C@H]1NCCc2cc(OC)c(OC)cc21 [Emetine] (12.0333 µM),0.0996
22,CCN1CCN(C(=O)Cc2ccc(Nc3ncc(F)c(Nc4ccc(C(=O)Nc5ccccc5Cl)cc4)n3)cc2)CC1 [Aurora A Inhibitor I] (33.3333 µM),0.131
